# Measurements published in PubChem BioAssay.
# Values joined by “and” are separate entries in the source; they are usually repeats but may differ in a detail not shown here. Equal entries are not always repeated. Active and inactive are the calls of the source.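 Rule for the calls, unless noted: active = mean z-score across replicates of 1.96 or higher in either the MELAS or the Rieske mutant cell line; inactive = the rest.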
# Experiment: blockers of cellular phospholipid synthesis – cell-based, LOPAC library, screen 4, primary screen (AID 1347384; call rule not given here)
# Details: animal cells, phospholipid biosynthesis inhibition screen; at 10 µM
row,SMILES,outcome
1,COc1cccc(OC)c1OCCNCC1COc2ccccc2O1 (stereo not drawn),inactive
2,O=C(O)C1=CCNCC1,inactive
3,CCCn1c(=O)c2[nH]c(C3CCCC3)nc2n(CCC)c1=O,inactive
4,CN[C@H](CC(C)C)C(=O)N[C@H]1C(=O)N[C@@H](CC(N)=O)C(=O)N[C@H]2C(=O)N[C@H]3C(=O)N[C@H](C(=O)N[C@H](C(=O)O)c4cc(O)cc(O)c4-c4cc3ccc4O)[C@H](O)c3ccc(c(Cl)c3)Oc3cc2cc(c3O[C@@H]2O[C@H](CO)[C@@H](O)[C@H](O)[C@H]2O[C@H]2C[C@](C)(N)[C@H](O)[C@H](C)O2)Oc2ccc(cc2Cl)[C@H]1O,inactive
5,O=C(O)C1=CCCNC1,inactive
6,COc1cc(NS(C)(=O)=O)ccc1Nc1c2ccccc2nc2ccccc12,inactive
7,CC(=O)[C@H]1CC[C@H]2[C@@H]3CCC4=CC(=O)CC[C@]4(C)[C@H]3CC[C@]12C,inactive
8,O=C(O)c1cc(=O)c2ccccc2[nH]1,inactive
9,CC(C)C[C@H]1C(=O)N2CCC[C@H]2[C@]2(O)O[C@](NC(=O)[C@@H]3C=C4c5cccc6[nH]c(Br)c(c56)C[C@H]4N(C)C3)(C(C)C)C(=O)N12,inactive

# Experiment: MELAS cybrid and Rieske KO viability enhancers – cell-based, MELAS cybrids, Rieske KO mouse fibroblasts, CellTiter-Glo, primary screen (AID 1508586);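 note: z relative to plate mean and SD of compound and empty wells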
# Details: MELAS cybrid survival, low glucose, CellTiter-Glo 48 h; stronger effect = higher value
row,SMILES,z-score
1,COc1ccc([C@@H]2CC(=O)c3c(O)cc(O[C@@H]4O[C@H](CO[C@@H]5O[C@@H](C)[C@H](O)[C@@H](O)[C@H]5O)[C@@H](O)[C@H](O)[C@H]4O)cc3O2)cc1O,-0.52 (inactive)
2,C[C@H]1O[C@@H](O[C@H]2[C@@H](O)C[C@H](O[C@H]3[C@@H](O)C[C@H](O[C@H]4CC[C@@]5(C)[C@H](CC[C@@H]6[C@@H]5C[C@@H](O)[C@]5(C)[C@@H](C7=CC(=O)OC7)CC[C@]65O)C4)O[C@@H]3C)O[C@@H]2C)C[C@H](O)[C@@H]1O,-1.21 (inactive)
3,CCC[C@@H]1C[C@@H](C(=O)N[C@@H]([C@H]2O[C@H](SC)[C@H](O)[C@@H](O)[C@H]2O)[C@@H](C)O)N(C)C1,0.52 (inactive) and 0.4 (inactive)
4,C[C@@H]1[C@H](O)[C@@H](C)/C=C/C=C/C=C/C=C/C=C/C=C/C=C/[C@H](O[C@@H]2O[C@H](C)[C@@H](O)[C@H](N)[C@@H]2O)C[C@@H]2O[C@](O)(C[C@@H](O)C[C@@H](O)[C@H](O)CC[C@@H](O)C[C@@H](O)CC(=O)O[C@H]1C)C[C@H](O)[C@H]2C(=O)O,-0.838 (inactive)
5,COc1ccc(-c2cc(=O)c3c(O)cc(O[C@@H]4O[C@H](CO[C@@H]5O[C@@H](C)[C@H](O)[C@@H](O)[C@H]5O)[C@@H](O)[C@H](O)[C@H]4O)cc3o2)cc1O,0.526 (inactive)
6,C[C@H](CCC(=O)O)[C@H]1CC[C@H]2[C@@H]3[C@H](O)C[C@@H]4C[C@H](O)CC[C@]4(C)[C@H]3CC[C@]12C,0.377 (inactive)
7,CCC[C@@H]1C[C@@H](C(=O)N[C@@H]([C@H]2O[C@H](SC)[C@H](O)[C@@H](O)[C@H]2O)[C@H](C)Cl)N(C)C1,-0.831 (inactive) and -0.519 (inactive)
8,CC[C@@]1(O)C[C@H](O[C@H]2C[C@H](N(C)C)[C@H](O[C@H]3C[C@H](O)[C@H](O[C@H]4CCC(=O)[C@H](C)O4)[C@H](C)O3)[C@H](C)O2)c2c(cc3c(c2O)C(=O)c2c(O)cccc2C3=O)[C@H]1C(=O)OC,0.116
9,CC(=O)[C@H]1CC[C@H]2[C@@H]3CCC4=CC(=O)CC[C@]4(C)[C@H]3CC[C@]12C,-0.398 (inactive) and 0.245 (inactive)
10,N=c1ccn2c(n1)O[C@H]1[C@H](O)[C@@H](CO)O[C@H]12,-0.885 (inactive)
11,CC(C)C[C@H]1C(=O)N2CCC[C@H]2[C@]2(O)O[C@](NC(=O)[C@@H]3C=C4c5cccc6[nH]c(Br)c(c56)C[C@H]4N(C)C3)(C(C)C)C(=O)N12,-0.164 (inactive)
12,C[C@H]1C[C@H]2[C@@H]3CCC4=CC(=O)C=C[C@]4(C)[C@@]3(F)[C@@H](O)C[C@]2(C)[C@@]1(O)C(=O)CO,-0.582 (inactive)

# Same assay, conditions: Rieske KO mouse fibroblast survival, low glucose, CellTiter-Glo 72 h
row,SMILES,z-score
1,COc1ccc([C@@H]2CC(=O)c3c(O)cc(O[C@@H]4O[C@H](CO[C@@H]5O[C@@H](C)[C@H](O)[C@@H](O)[C@H]5O)[C@@H](O)[C@H](O)[C@H]4O)cc3O2)cc1O,-0.165
2,C[C@H]1O[C@@H](O[C@H]2[C@@H](O)C[C@H](O[C@H]3[C@@H](O)C[C@H](O[C@H]4CC[C@@]5(C)[C@H](CC[C@@H]6[C@@H]5C[C@@H](O)[C@]5(C)[C@@H](C7=CC(=O)OC7)CC[C@]65O)C4)O[C@@H]3C)O[C@@H]2C)C[C@H](O)[C@@H]1O,0.0199
3,CCC[C@@H]1C[C@@H](C(=O)N[C@@H]([C@H]2O[C@H](SC)[C@H](O)[C@@H](O)[C@H]2O)[C@@H](C)O)N(C)C1,-0.069 and -0.671
4,C[C@@H]1[C@H](O)[C@@H](C)/C=C/C=C/C=C/C=C/C=C/C=C/C=C/[C@H](O[C@@H]2O[C@H](C)[C@@H](O)[C@H](N)[C@@H]2O)C[C@@H]2O[C@](O)(C[C@@H](O)C[C@@H](O)[C@H](O)CC[C@@H](O)C[C@@H](O)CC(=O)O[C@H]1C)C[C@H](O)[C@H]2C(=O)O,-0.728
5,COc1ccc(-c2cc(=O)c3c(O)cc(O[C@@H]4O[C@H](CO[C@@H]5O[C@@H](C)[C@H](O)[C@@H](O)[C@H]5O)[C@@H](O)[C@H](O)[C@H]4O)cc3o2)cc1O,0.0112
6,C[C@H](CCC(=O)O)[C@H]1CC[C@H]2[C@@H]3[C@H](O)C[C@@H]4C[C@H](O)CC[C@]4(C)[C@H]3CC[C@]12C,-0.0721
7,CCC[C@@H]1C[C@@H](C(=O)N[C@@H]([C@H]2O[C@H](SC)[C@H](O)[C@@H](O)[C@H]2O)[C@H](C)Cl)N(C)C1,-0.0935 and -0.00307
8,CC[C@@]1(O)C[C@H](O[C@H]2C[C@H](N(C)C)[C@H](O[C@H]3C[C@H](O)[C@H](O[C@H]4CCC(=O)[C@H](C)O4)[C@H](C)O3)[C@H](C)O2)c2c(cc3c(c2O)C(=O)c2c(O)cccc2C3=O)[C@H]1C(=O)OC,2.56
9,CC(=O)[C@H]1CC[C@H]2[C@@H]3CCC4=CC(=O)CC[C@]4(C)[C@H]3CC[C@]12C,-0.301 and 1.24
10,N=c1ccn2c(n1)O[C@H]1[C@H](O)[C@@H](CO)O[C@H]12,-0.24
11,CC(C)C[C@H]1C(=O)N2CCC[C@H]2[C@]2(O)O[C@](NC(=O)[C@@H]3C=C4c5cccc6[nH]c(Br)c(c56)C[C@H]4N(C)C3)(C(C)C)C(=O)N12,-0.261
12,C[C@H]1C[C@H]2[C@@H]3CCC4=CC(=O)C=C[C@]4(C)[C@@]3(F)[C@@H](O)C[C@]2(C)[C@@]1(O)C(=O)CO,-0.299
